The target of assay [1] is Aldehyde dehydrogenase, mitochondrial (Homo sapiens) (UniProt P05091). The assay is described as follows: qHTS for Inhibitors of the Aldehyde Dehydrogenase Family (ALDH2) Primary screen (AID 2061308). Also: nearly all actives have a fitted effect of over 55% in size. The conditions noted are these: ALDH2 enzyme inhibition qHTS, 1536-well; series mostly up to 56 µM.
Assay [2] has as its target Retinaldehyde dehydrogenase 3 (Homo sapiens) (UniProt P47895). Description: qHTS for Inhibitors of the Aldehyde Dehydrogenase Family (ALDH1A3) Primary screen (AID 2061315). The conditions noted are these: ALDH inhibition qHTS; series mostly up to 56 µM.

Results filed as inconclusive are left out. Where a call stands in place of a potency, no number is given. Active and inactive are the calls of the source. Calls follow the shape of the dose curve; as a rule, active = well fitted curve in the direction sought with a large enough effect; inconclusive = small, poorly fitted or top-dose-only effect, or another doubt; inactive = no such curve, though single readings can be large; an effect the other way counts as inactive or inconclusive.

For `NC(=O)C1CCN(c2nc(-c3ccc(C(F)(F)F)cc3)cs2)CC1`, the Potency result in assay [1] and in assay [2] was “inactive” each time.
In the case of `O=C1CCCC2=C1C(c1[nH]ncc1Cl)N=C(Nc1nc3c(Br)cccc3o1)N2` (stereo unspecified), the Potency entry in assay [1] and in assay [2] was “inactive” in each case.
In the case of `CSc1ccccc1-c1ncc(C)c(NCc2ccc(-c3cccnc3)cc2)n1`, the Potency entry in assay [1] and in assay [2] was “inactive” in each case.
On to `NC(=O)C1CCN(c2nc(-c3ccc4c(c3)CCO4)cs2)CC1`, for which the Potency result in assay [1] and in assay [2] was “inactive” in each case.
Consider `O=C(O)c1ccc2c(c1)C(=O)N([C@H](Cc1ccc(-c3ccccc3)cc1)C(=O)O)C2=O`, for which the Potency result in assay [1] and in assay [2] was “inactive” each time.
`CCNc1ncnc2ccc(-c3ccc4c(c3)OCO4)cc12`: the Potency entry in assay [1] and in assay [2] was “inactive” throughout.
`COc1ccc(NS(=O)(=O)c2ccccc2C(=O)O)cc1`: the Potency result in assay [1] and in assay [2] was “inactive” in each case.
`COc1ccccc1C1c2c(ncn(-c3ccccc3)c2=N)Oc2ccc3ccccc3c21` (stereo unspecified): the Potency result in assay [1] and in assay [2] was “inactive” each time.
For `Cc1ccc(OCCn2c(CCNC(=O)c3ccccc3)nc3ccccc32)cc1`, the Potency result in assay [1] and in assay [2] was “inactive” in each case.
As for `O=S1(=O)N=C(Oc2cccc(C(F)(F)F)c2)c2ccccc21`, the Potency entry in assay [1] and in assay [2] was “inactive” in each case.
Take `Cc1cc2c(s1)c1cnn(Cc3ccccc3Cl)c(=O)c1n2C`: the Potency entry in assay [1] and in assay [2] was “inactive” in each case.
With `O=[S+]([O-])(c1ccc2c(c1)OCCO2)N1CCN([S+](=O)([O-])c2ccc(F)cc2Br)CC1`, the Potency result in assay [1] and in assay [2] was “inactive” throughout.
On to `Cc1cc(NS(=O)(=O)c2ccc(NC(=O)Cc3ccc(Cl)cc3)cc2)no1`, for which the Potency entry in assay [1] and in assay [2] was “inactive” each time.
For `CC(=O)Nc1sc2c(c1-c1ccccc1)CCNC2`, the Potency result in assay [1] and in assay [2] was “inactive” throughout.
On to `Cc1ccc(S(=O)(=O)Nc2cnccc2C(=O)Nc2nc(-c3cccc(C)c3)cs2)cc1`, for which the Potency entry in assay [1] and in assay [2] was “inactive” throughout.
Regarding `S=P(c1ccccc1)(c1ccccc1)c1nc(CCCc2ccccc2)n2ccccc12`, the Potency entry in assay [1] and in assay [2] was “inactive” in each case.
On to `Cc1ccc(S(=O)(=O)NCCC(=O)Nc2nc(-c3ccccc3)cs2)cc1`, for which the Potency entry in assay [1] and in assay [2] was “inactive” in each case.
On to `Cc1cccc(-c2ccc3ncnc(NCc4cccc(F)c4)c3c2)c1`, for which the Potency result in assay [1] and in assay [2] was “inactive” in each case.
Take `COC(=O)c1ccc2c(c1)/C(=C/c1cc(Br)c(O)c(Br)c1)C(=O)N2`: the Potency result in assay [1] and in assay [2] was “inactive” each time.
Consider `O=C(/C=C/c1ccccc1Cl)Nc1cccc([S+](=O)([O-])Nc2ccccc2F)c1`, for which the Potency entry in assay [1] and in assay [2] was “inactive” throughout.
On to `O=C(NCCCc1ccccc1)C1CCN(c2nc(-c3ccc(Br)cc3)cs2)CC1`, for which the Potency entry in assay [1] and in assay [2] was “inactive” in each case.
Consider `COc1ccc(NC(=O)C(OC(=O)CNC(=O)c2ccccc2)c2ccccc2)cc1Cl` (stereo unspecified), for which the Potency result in assay [1] and in assay [2] was “inactive” throughout.
For `Cc1cccc(Nc2nc(NCCO)nc(N3CCCC3)n2)c1`, the Potency result in assay [1] and in assay [2] was “inactive” in each case.
On to `O=c1cc(CN2CCCN(c3ccc(C(F)(F)F)cn3)CC2)nc2ccccn12`, for which the Potency result in assay [1] and in assay [2] was “inactive” throughout.
On to `O=C(O)c1ccc2c(c1)C(=O)N([C@H](Cc1ccc([N+](=O)[O-])cc1)C(=O)O)C2=O`, for which the Potency entry in assay [1] and in assay [2] was “inactive” each time.
With `CC(=O)Nc1sc2c(c1-c1nc3ccccc3s1)CCN(C)C2`, the Potency result in assay [1] and in assay [2] was “inactive” throughout.
As to `COCCNc1nc(C)nc2c1nc(-c1ccccc1)n2CC1CCN(C)CC1`, the Potency result in assay [1] and in assay [2] was “inactive” each time.
For `Cc1cccc(CNc2ccnc(-c3cc(C(F)(F)F)cc(C(F)(F)F)c3)n2)c1`, the Potency entry in assay [1] and in assay [2] was “inactive” each time.
`Cc1cc(N[S+](=O)([O-])c2cc3c(cc2Cl)NC(=O)CO3)ccc1Br`: the Potency entry in assay [1] and in assay [2] was “inactive” each time.
For `Cc1ccc(S(=O)(=O)Nc2cc(C)ccc2C(=O)Nc2nc(-c3ccccc3)cs2)cc1`, the Potency entry in assay [1] and in assay [2] was “inactive” in each case.
For `O=C(Nc1ccc(-c2nc3ccccc3[nH]2)cc1)c1ccncc1`, the Potency result in assay [1] and in assay [2] was “inactive” each time.
In the case of `CC(C)c1cccc(C(C)C)c1NC(=O)Nc1ccc(Sc2ccc([N+](=O)[O-])cc2)cc1`, the Potency result in assay [1] and in assay [2] was “inactive” in each case.
For the compound `O=C(c1ccccc1O)N(Cc1cccs1)Cc1cccs1`, the Potency result in assay [1] and in assay [2] was “inactive” each time.
`Cc1ccc(-c2cc(C(=O)Nc3ccc(S(C)(=O)=O)cc3)c3ccccc3n2)cc1C`: the Potency entry in assay [1] and in assay [2] was “inactive” each time.
For `CC(C)COc1ccc(-c2csc(N3CCC(C(N)=O)CC3)n2)cc1`, the Potency entry in assay [1] and in assay [2] was “inactive” in each case.
Consider `c1ccc(OCc2nnc3ccc(-c4ccccc4)nn23)cc1`, for which the Potency result in assay [1] and in assay [2] was “inactive” throughout.
As for `CCOc1ccc(CCNC(=O)c2cc3ccccc3n2C)cc1OCC`, the Potency entry in assay [1] and in assay [2] was “inactive” throughout.
As to `Cc1ccc(S(=O)(=O)Nc2cc(Cl)cc(C(=O)Nc3nc(-c4ccccc4)cs3)c2)cc1`, the Potency entry in assay [1] and in assay [2] was “inactive” throughout.
Regarding `Cn1c2cc(B(O)O)sc2c2cnn(Cc3c(F)cccc3Cl)c(=O)c21`, the Potency entry in assay [1] and in assay [2] was “inactive” throughout.
On to `COc1cc(O)c(C(CC(=O)N2CCC(C)CC2)c2ccc(OC)c(OC)c2)c(OC)c1` (stereo unspecified), for which the Potency entry in assay [1] and in assay [2] was “inactive” each time.
Take `CCCn1c(C)nc2c(N(CCN(C)C)Cc3ccccc3)nc(C)nc21`: the Potency result in assay [1] and in assay [2] was “inactive” each time.
As for `Cn1nnnc1Sc1ncnc2scc(-c3ccccc3Br)c12`, the Potency entry in assay [1] and in assay [2] was “inactive” throughout.
With `O=C(O)c1ccc2c(c1)C(=O)N([C@H](Cc1c3ccccc3cc3ccccc13)C(=O)O)C2=O`, the Potency entry in assay [1] and in assay [2] was “inactive” each time.

The record behind these values is PubChem BioAssay (NCATS).
